A selection: hits, their analogues and other compounds. The true share with any hit is near 1.6%.
OPRM1-OPRD1 ag – agonists of human mu-delta opioid receptor heterodimerization; P35372+P41143; cells, OPRM1-OPRD1 heterodimerization, luminescence; activation, % at 9.3 µM; hit rate 0.3% among 340,000; AID 504326
Target sequence (P35372 whole entry, looked up): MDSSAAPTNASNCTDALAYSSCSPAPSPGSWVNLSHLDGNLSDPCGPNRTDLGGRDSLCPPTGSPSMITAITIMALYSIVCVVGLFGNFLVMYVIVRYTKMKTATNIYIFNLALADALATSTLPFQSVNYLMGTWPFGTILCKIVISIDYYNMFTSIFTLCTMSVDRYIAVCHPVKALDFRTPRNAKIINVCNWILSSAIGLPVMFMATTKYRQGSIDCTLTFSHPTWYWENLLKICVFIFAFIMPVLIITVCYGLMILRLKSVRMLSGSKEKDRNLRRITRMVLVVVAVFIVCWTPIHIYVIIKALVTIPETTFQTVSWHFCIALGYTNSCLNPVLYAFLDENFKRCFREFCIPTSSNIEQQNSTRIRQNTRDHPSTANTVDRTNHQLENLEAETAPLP
Target sequence (P41143 whole entry, looked up): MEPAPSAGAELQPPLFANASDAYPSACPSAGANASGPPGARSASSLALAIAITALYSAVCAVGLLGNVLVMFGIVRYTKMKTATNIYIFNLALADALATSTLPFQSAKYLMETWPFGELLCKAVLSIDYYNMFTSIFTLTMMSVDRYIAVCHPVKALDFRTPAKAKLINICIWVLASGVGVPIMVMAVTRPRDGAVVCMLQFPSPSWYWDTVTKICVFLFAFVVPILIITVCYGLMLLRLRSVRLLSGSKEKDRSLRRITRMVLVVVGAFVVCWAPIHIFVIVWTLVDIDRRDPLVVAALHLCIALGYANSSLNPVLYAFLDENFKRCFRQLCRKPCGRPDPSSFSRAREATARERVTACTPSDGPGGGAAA
HTR5A ag – HTR5A agonism, opioid heterodimer counter-screen; P47898; HTR5A agonist assay, luminescence, cell-based; activation, % at 9.3 µM; hit rate 0.61% among 340,000; AID 504692; in the data active = activation mostly above about 9.5%, no sharp cut-off; inactive = mostly below about 7.6%
MOR-DOR inv ag – inverse agonist of human OPRM1-OPRD1 heterodimerization; P35372+P41143; cell-based MOR-DOR heterodimer luminescence, inverse agonism; inhibition, % at 9.3 µM; hit rate 0.21% among 340,000; in the data active = inhibition above about 22%, passing the limit was not always enough
HTR2A ag – mouse HTR2A agonism via beta-arrestin recruitment; hit rate 0.66% among 360,000; activation, % at 7.6 µM; CHO-K1 mHTR2A beta-arrestin complementation, luminescence; percent of 30 µM serotonin response;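 active = activation above a run cutoff, the mean activation of all tested compounds plus 3 SD, cut at about 14% in these data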
HTR5A inv ag – inverse agonist of human HTR5A in OPRM1-OPRD1 counter-screen. P47898. HTR5A cell line, luminescence, inverse agonism. inhibition, % at 9.3 µM. hit rate 0.083% among 340,000; in the data active = inhibition mostly above about 23%, no sharp cut-off; inactive = mostly below about 18%
MOR-DOR ag conf – OPRM1-OPRD1 heterodimer agonism, confirmation | shares compounds with OPRM1-OPRD1 ag | cells, MOR-DOR heterodimerization, luminescence complementation | activation, % at 9.3 µM | hit rate 45% among 830 | AID 504904
HTR5A ag ctr2 – activates human HTR5A in OPRM1-OPRD1 agonist counter-screen; shares compounds with OPRM1-OPRD1 ag; HTR5A agonist counterscreen, cell luminescence; activation, % at 9.3 µM; hit rate 8% among 830; AID 504905; in the data active = activation above about 17%
A number is an active result; - = inactive; . = not tested or not shown. Cut-off read from the data, not from the text of the source, unless noted: active = activation above about 18%; inactive = the rest.

SMILES | OPRM1-OPRD1 ag | HTR5A ag | MOR-DOR inv ag | HTR2A ag | HTR5A inv ag | MOR-DOR ag conf | HTR5A ag ctr2
CC(C)NC(=O)N(C)C[C@@H]1OCc2cnnn2CCCC(=O)N([C@@H](C)CO)C[C@H]1C | . | . | . | - | . | . | .
CCOC(=O)C1(Cc2cccc(F)c2)CCN(Cc2cnn(CC)c2)CC1 | 68 | - | - | - | - | - | -
Cc1ccc(Cl)cc1NC(=O)CNCC(c1ccccc1)N(C)C (stereo not drawn) | 50 | - | - | - | - | 76 | -
Cc1cc(/C=C2\SC(=S)N(C)C2=O)c(C)n1-c1cccc(O)c1 | 30 | - | - | - | - | - | -
O=C(NCCC1=CCCCC1)C1CCC(CNc2nc(=S)[nH]c3ccccc23)CC1 (stereo not drawn) | - | - | - | - | - | . | .
COc1ccc(-c2csc(N(CCCN(C)C)C(=O)c3cccs3)n2)cc1 | 26 | - | - | - | - | 43 | -
CCCCN(CCCNC(=S)NCCCc1cnc[nH]1)c1ccc(Br)cn1 | . | . | . | - | . | . | .
CCOC(=O)C1(CC2CC2)CCN(Cc2cn(C)c3ccccc23)CC1 | 18 | - | - | - | - | - | -
COC(=O)c1cc2c(n1S(=O)(=O)c1ccc(C)cc1)C(=O)C(=O)c1[nH]cc(C(=O)OCc3ccccc3)c1-2 | 21 | - | - | - | - | 73 | -
Cc1cc(Br)cn2c(Cc3ccccc3)c(-c3ccc(C#N)cc3)nc12 | . | . | . | - | . | . | .
COc1ccc(-c2cn(Cc3ccc4c(c3)C(=O)c3ccccc3C4=O)nn2)cc1 | - | - | - | - | - | . | .
CCOC(=O)[C@]12CCC=C1N(Cc1ccc3c(c1)OCO3)C(=O)[C@H](CC(=O)NCC13CC4CC(CC(C4)C1)C3)C2 | . | . | . | - | . | . | .
CCOC(=O)C1(CCCc2ccccc2)CCN(Cc2cnn(C)c2)CC1 | 98 | - | - | - | - | 115 | -
S=c1nc(NCCc2ccccc2Cl)c2ccccc2[nH]1 | 23 | - | - | - | - | - | -
Cc1cccc(NC(=O)c2cc(-c3cc(C)ccc3O)n[nH]2)c1 | 18 | - | - | - | - | - | -
O=C(NCCc1ccc(Cl)cc1)C1CCC(CNc2nc(=S)[nH]c3ccccc23)CC1 (stereo not drawn) | 33 | - | - | - | - | 36 | -
CCOC(=O)C1CCCN(CC(=O)Nc2cc(C)cc(C)c2)C1 (stereo not drawn) | - | - | - | - | - | . | .
CCCCNC(=O)C(NC(=O)c1ccc(C)cc1)C(=O)c1ccccc1 (stereo not drawn) | . | . | . | - | . | . | .
Cc1ccc(Cc2c(C(C)(C)C)nc3cc(C)c(Br)c(C)n23)cc1 | . | . | . | - | . | . | .
CCCCCCCCN1C(=O)[C@H](CC(=O)NCCC(C)C)C[C@@]2(C(=O)OCC)CCCC=C12 | . | . | . | - | . | . | .
Cc1ccc2oc(C(=O)N(Cc3ccccc3)C3CCS(=O)(=O)C3)c(C)c2c1 (stereo not drawn) | 20 | - | - | - | - | - | -
CCC(=O)N1CCC1(C)C(=O)Nc1cccc2c1CCCC2 (stereo not drawn) | . | . | . | - | . | . | .
CCCCOCCCNC(=O)C[C@@H]1C[C@@]2(C(=O)OCC)CCC=C2N(Cc2ccc(Cl)cc2Cl)C1=O | . | . | . | - | . | . | .
N#Cc1c(NC(=O)c2ccccc2)sc2c1CCCCC2 | - | - | - | - | - | . | .
CCOc1ccc(NC(=O)NCCN2CCN(c3ccccc3F)CC2)cc1 | - | - | - | - | - | . | .
SMILES | OPRM1-OPRD1 ag | HTR5A ag | MOR-DOR inv ag | HTR2A ag | HTR5A inv ag | MOR-DOR ag conf | HTR5A ag ctr2
O=C(c1cccc(C(F)(F)F)c1)N1CCN(S(=O)(=O)c2ccc(Cl)s2)CC1 | - | - | - | - | - | . | .
O=C1c2ccccc2C(=O)N1CCc1c[nH]c2ccccc12 | - | - | - | - | - | . | .
Cc1ccc2c(C)c(C(=O)N(Cc3cccs3)C3CCS(=O)(=O)C3)oc2c1 (stereo not drawn) | 47 | - | - | - | - | 75 | -
Cc1ccc2c(C)c(C(=O)N(Cc3ccccc3)C3CCS(=O)(=O)C3)oc2c1 (stereo not drawn) | 35 | - | - | - | - | - | -
CCOC(=O)[C@]12CCC=C1N(Cc1ccco1)C(=O)[C@H](CC(=O)NCCCCc1ccccc1)C2 | . | . | . | - | . | . | .
Cc1ccc2nc(-c3ccc(SCC(=O)Nc4nnc(C)s4)nc3)[nH]c2c1 | 24 | - | - | - | - | - | -
Cc1cccc(NC(=S)NCC(c2ccccc2)N(C)C)c1 (stereo not drawn) | 348 | - | - | - | - | - | -
CCOC(=O)C1(CC2CC2)CCN(Cc2cnc(N(C)C)s2)CC1 | 35 | - | - | - | - | - | -
COc1ccc(C(CNC(=O)c2cccc(S(=O)(=O)NCc3ccccc3)c2)N(C)C)cc1 (stereo not drawn) | 20 | - | - | - | - | - | -
Cc1ccc(SCC(=O)Nc2ccc(-c3nc4ccccc4[nH]3)cc2)cc1 | 34 | - | - | - | - | 29 | -
CCc1ccc(OCc2n[nH]c(=S)n2C(C)CCCC(C)C)cc1 (stereo not drawn) | 20 | - | - | - | - | - | 18
CCOC(=O)C1=CCN(S(=O)(=O)c2ccccc2Br)C1c1ccccc1 (stereo not drawn) | . | . | . | - | . | . | .
O=C(C=P(c1ccccc1)(c1ccccc1)c1ccccc1)c1ccccc1-c1ccccc1C(=O)C=P(c1ccccc1)(c1ccccc1)c1ccccc1 | 55 | - | - | - | - | 54 | -
Cc1c(NC(=O)/C(C#N)=C/c2ccc(-c3ccc(Cl)c(Cl)c3)o2)c(=O)n(-c2ccccc2)n1C | - | - | - | - | - | . | .
COc1ccc(NC(=O)COC(=O)c2cc(OC)c(OC)cc2NC(=O)c2ccco2)cc1OC | 23 | - | - | - | - | - | -
Cn1c(=O)c2c(nc(NCc3ccco3)n2C)n(C)c1=O | - | - | - | - | - | . | .
OC(CN1CCN(C(c2ccccc2)c2ccccc2)CC1)c1ccccc1 (stereo not drawn) | 19 | - | - | - | - | 33 | -
CCN1C(c2ccc(F)cc2)=CS/C1=C(/C#N)c1nnc2n1-c1ccccc1SC2 | . | . | . | - | . | . | .
Cc1ccccc1NP1(=O)OCCCN1Cc1ccccc1Cl (stereo not drawn) | 30 | - | - | - | - | - | -
Cc1cc(C)cc(CC(Cc2nc3ccccc3[nH]2)c2nc3ccccc3[nH]2)c1 (stereo not drawn) | 66 | - | - | - | - | - | -
CCOC(=O)C1(Cc2ccc(Cl)cc2)CCN(Cc2cn(CC)nc2C)CC1 | 21 | - | - | - | - | - | -
CC(=O)Nc1cc(-c2cccnc2)cn2c(-c3ccc(F)cc3)cnc12 | . | . | . | - | . | . | .

Screens deposited in PubChem BioAssay by The Scripps Research Institute Molecular Screening Center.
